Measured values reported in the supplement of paper PMC11555231.

Biological target: PADI4, Q9UM07
Assay: log2 enrichment score relative to parent PADI4_3 peptide (binding to PADI4); higher = tighter binding than parent
Conditions: CaCl2: 10 mM
Summary of the method: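 Cyclic peptide mRNA-display library with each internal parent position randomised by NNK codons, a C-terminal HA tag and methionine reassigned to N-methyl-alanine, purified on anti-HA beads. One round, in triplicate, used bead-immobilised biotinylated His-tagged human PADI4 (100 nM) in HEPES/NaCl buffer with 10 mM CaCl2, DTT, Tween and blockers, with equilibrating washes over 10–12 h at RT. Input and eluted libraries were sequenced. Log2 enrichment (bound over input) is given relative to parent, averaged with standard deviation.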

Chain of PADI4, Q9UM07 (Q9UM07 whole entry): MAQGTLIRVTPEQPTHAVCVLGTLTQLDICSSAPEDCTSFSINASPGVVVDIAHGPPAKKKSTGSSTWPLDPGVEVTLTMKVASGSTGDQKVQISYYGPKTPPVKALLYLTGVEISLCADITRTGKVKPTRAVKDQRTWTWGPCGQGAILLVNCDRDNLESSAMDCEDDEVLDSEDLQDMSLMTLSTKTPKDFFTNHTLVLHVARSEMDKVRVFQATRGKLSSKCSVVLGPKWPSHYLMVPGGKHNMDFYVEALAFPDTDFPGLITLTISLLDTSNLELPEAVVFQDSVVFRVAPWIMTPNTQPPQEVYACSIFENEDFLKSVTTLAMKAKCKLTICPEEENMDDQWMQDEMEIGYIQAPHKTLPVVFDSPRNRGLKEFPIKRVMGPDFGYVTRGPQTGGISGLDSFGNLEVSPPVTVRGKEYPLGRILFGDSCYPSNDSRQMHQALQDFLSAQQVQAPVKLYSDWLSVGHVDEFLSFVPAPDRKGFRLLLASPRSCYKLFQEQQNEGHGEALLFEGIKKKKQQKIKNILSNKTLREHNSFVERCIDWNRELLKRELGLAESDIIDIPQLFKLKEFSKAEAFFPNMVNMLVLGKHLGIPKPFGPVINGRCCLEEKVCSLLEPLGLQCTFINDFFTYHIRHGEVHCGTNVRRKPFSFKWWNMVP

Row | Binder | log2 enrichment score
1 | YRDHHYRHPSYCG [PADI4_3_K10S K10S] | -1.42
2 | YRDHTYRHPKYCG [PADI4_3_H5T H5T] | -3.62
3 | YRDCHYRHPKYCG [PADI4_3_H4C H4C] | -3.15
4 | YREHHYRHPKYCG [PADI4_3_D3E D3E] | -2.84
5 | YRDHHYRHPEYCG [PADI4_3_K10E K10E] | -1.11
6 | YRDHHERHPKYCG [PADI4_3_Y6E Y6E] | -1.85
7 | YRDHSYRHPKYCG [PADI4_3_H5S H5S] | -3.98
8 | YRDHHYRHPKYCG [PADI4_3_D3D D3D] | 0
9 | YRDHHYRSPKYCG [PADI4_3_H8S H8S] | -2.81
10 | YRDHHYREPKYCG [PADI4_3_H8E H8E] | -3.8
11 | YRDHHYRHPKCCG [PADI4_3_Y11C Y11C] | -3.92
12 | YRDHHYRHPCYCG [PADI4_3_K10C K10C] | -2.06
13 | YRDHHYSHPKYCG [PADI4_3_R7S R7S] | -0.05
14 | YEDHHYRHPKYCG [PADI4_3_R2E R2E] | -2.93
15 | YRDHHYRHTKYCG [PADI4_3_P9T P9T] | -1.92
16 | YRDHHTRHPKYCG [PADI4_3_Y6T Y6T] | -2.52
17 | YRDHHYTHPKYCG [PADI4_3_R7T R7T] | -1.3
18 | YTDHHYRHPKYCG [PADI4_3_R2T R2T] | -1.69
19 | YRDHHCRHPKYCG [PADI4_3_Y6C Y6C] | -3.47
20 | YRDSHYRHPKYCG [PADI4_3_H4S H4S] | -2.9
21 | YRDHHYRHCKYCG [PADI4_3_P9C P9C] | -2.79

Row | Binder | log2 enrichment score
22 | YRDHHYCHPKYCG [PADI4_3_R7C R7C] | -0.84
23 | YRDEHYRHPKYCG [PADI4_3_H4E H4E] | -3.05
24 | YRDHHYEHPKYCG [PADI4_3_R7E R7E] | -0.753
25 | YRDHHYRHEKYCG [PADI4_3_P9E P9E] | -1.89
26 | YRDTHYRHPKYCG [PADI4_3_H4T H4T] | -3.53
27 | YRDHHYRHPTYCG [PADI4_3_K10T K10T] | 0.237
28 | YRCHHYRHPKYCG [PADI4_3_D3C D3C] | -4.3
29 | YRDHHYRHPKTCG [PADI4_3_Y11T Y11T] | -3.95
30 | YRDHCYRHPKYCG [PADI4_3_H5C H5C] | -4
31 | YRDDHYRHPKYCG [PADI4_3_H4D H4D] | -4.33
32 | YRDHHYRTPKYCG [PADI4_3_H8T H8T] | -3.89
33 | YCDHHYRHPKYCG [PADI4_3_R2C R2C] | -2.34
34 | YRDHHSRHPKYCG [PADI4_3_Y6S Y6S] | -2.21
35 | YRTHHYRHPKYCG [PADI4_3_D3T D3T] | -3.58
36 | YRDHHYRHPKECG [PADI4_3_Y11E Y11E] | -4.21
37 | YRDHHYRHPKSCG [PADI4_3_Y11S Y11S] | -4.12
38 | YRDHHYRCPKYCG [PADI4_3_H8C H8C] | -2.95
39 | YRDHHYRHSKYCG [PADI4_3_P9S P9S] | -1.69
40 | YRSHHYRHPKYCG [PADI4_3_D3S D3S] | -3.9
41 | YRDHEYRHPKYCG [PADI4_3_H5E H5E] | -4.25
42 | YSDHHYRHPKYCG [PADI4_3_R2S R2S] | -2.91
